From PubChem BioAssay AID933 (National Center for Advancing Translational Sciences (NCATS), 2007) come the findings set out here.

The structures appear in SMILES notation. Records with an inconclusive call do not appear. Entries that show only a call come without a potency. Unmarked numbers belong to inactive results. Activity calls are given as the source filed them. Calls follow the shape of the dose curve; as a rule, active = well fitted activation curve with a large enough effect in the signal ratio, with a control signal flat; inconclusive = small, poorly fitted or top-dose-only effect, or a change in a side signal; inactive = flat fitted curve, though single readings scatter; the % refers to the signal ratio.
Potency is read from the fitted curve at half-maximal effect.

Chain of Thyrotropin receptor (Homo sapiens) (P16473 whole entry, looked up): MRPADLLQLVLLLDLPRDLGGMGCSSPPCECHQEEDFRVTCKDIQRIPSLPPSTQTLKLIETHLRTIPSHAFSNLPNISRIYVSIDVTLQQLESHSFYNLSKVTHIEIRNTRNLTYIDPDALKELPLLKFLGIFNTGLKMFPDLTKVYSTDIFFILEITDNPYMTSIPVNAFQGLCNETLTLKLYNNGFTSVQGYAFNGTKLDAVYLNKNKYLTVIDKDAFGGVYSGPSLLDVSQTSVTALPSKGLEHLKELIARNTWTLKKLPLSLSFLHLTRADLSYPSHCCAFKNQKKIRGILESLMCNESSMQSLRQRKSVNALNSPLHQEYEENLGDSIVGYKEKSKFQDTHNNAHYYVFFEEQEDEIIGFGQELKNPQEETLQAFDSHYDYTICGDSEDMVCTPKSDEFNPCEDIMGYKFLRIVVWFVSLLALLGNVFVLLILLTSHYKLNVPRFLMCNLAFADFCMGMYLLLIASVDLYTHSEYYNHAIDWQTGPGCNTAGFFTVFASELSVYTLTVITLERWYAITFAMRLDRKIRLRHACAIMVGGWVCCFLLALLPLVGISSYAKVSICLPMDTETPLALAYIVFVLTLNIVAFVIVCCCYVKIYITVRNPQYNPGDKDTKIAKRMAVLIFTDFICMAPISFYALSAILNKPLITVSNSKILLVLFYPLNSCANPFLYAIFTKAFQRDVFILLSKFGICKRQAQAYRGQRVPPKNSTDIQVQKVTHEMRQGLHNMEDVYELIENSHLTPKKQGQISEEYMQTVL

This assay concerns the target Thyrotropin receptor (Homo sapiens) (UniProt P16473). Description: Secondary Concentration-Response Assay for Agonists of the Thyroid Stimulating Hormone Receptor: HTRF Activity Detection. The following applies: HEK293-TSHR cells, cAMP HTRF ratio, 30 min; series mostly up to 91.7 µM. In a few lines:
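cAMP accumulation was detected by antibody-based HTRF, excitation 330 nm, emissions 615 and 660 nm. Compounds acted for 30 min at room temperature on stably TSHR-transfected HEK 293 cells, with phosphodiesterase inhibitor RO 20-1724 (100 uM) in the medium.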
Background: In TR-FRET formats the signal depends on donor and acceptor labels being close together.
`O=C1c2ccccc2NC(c2ccc(F)cc2)N1Cc1ccco1` (stereo unspecified): the Potency entry is “inactive”.

For the molecule `O=C1c2ccccc2NC(c2ccc(Cl)cc2Cl)N1Cc1ccccc1` (stereo unspecified), the Potency entry is “inactive”.

Turning to `COC(=O)C1=C(C)NC(=O)NC1c1cn(-c2ccccc2)nc1-c1cccs1` (stereo unspecified), the activation is -0.246% [at 0.00035 µM].

As to `Cc1noc(/C=C/c2ccco2)c1S(=O)(=O)N1CCC(C(=O)NCc2ccco2)CC1`, the activation is -0.595% [at 0.00035 µM].

As to `COc1ccc(C2Nc3ccccc3C(=O)N2c2ccccc2)cc1COc1ccc(NC(C)=O)cc1` (stereo unspecified), the Potency entry was “inactive”.

Turning to `CCCN1C(=O)c2ccccc2NC1c1ccc(OC)c(COc2cccc(OC)c2)c1` (stereo unspecified), the Potency result is “inactive”.

With `O=C(COC(=O)C12CC3CC(CC(Cl)(C3)C1)C2)NCc1ccco1`, the Potency is 14.1 µM (active).

Regarding `CCn1c(=O)c(C(=O)CN2CCCc3ccccc32)c(N)n(Cc2ccccc2)c1=O`, the Potency result is “inactive”.

For the molecule `CCN(c1ccccc1)S(=O)(=O)c1ccc(Oc2ccc(-n3ccnc3)cc2)nc1`, the activation was 0.254% [at 0.00035 µM].

As for `CCOC(=O)C1C(=O)Nc2nc(C)nn2C1c1ccccc1` (stereo unspecified), the activation was 2.16% [at 0.00035 µM].

For the molecule `COc1ccc(-c2nc3ccccc3n2Cc2ccccc2)cc1COc1ccc(NC(C)=O)cc1`, the Potency entry is “inactive”.

With `COc1ccc2c(c1)C1(Nc3ccccc3C(=O)N1c1ccccc1)C(=O)N2` (stereo unspecified), the Potency result was “inactive”.

On to `COc1ccc(C(=O)N(Cc2ccccc2)Cc2ccc(OC)c(COc3ccc(NC(C)=O)cc3)c2)c(O)c1`, for which the Potency entry is “inactive”.

With `Cc1onc(-c2ccccc2Cl)c1C(=O)Nc1ccc(-n2nncc2-c2ccco2)cc1`, the activation was 0.344% [at 0.00035 µM].

For the molecule `COc1cc(C2Nc3ccccc3C(=O)N2Cc2ccccc2)ccc1OCc1ccccc1` (stereo unspecified), the Potency result was “inactive”.

For `Brc1ccc(Oc2nnnn2-c2ccccc2)cc1`, the activation is -1.07% [at 0.00035 µM].

As to `O=C(c1cccs1)N(Cc1ccco1)c1ccc(O)cc1`, the Potency result was “inactive”.

With `Cc1ccc(C2Nc3ccccc3C(=O)N2Cc2ccco2)cc1` (stereo unspecified), the Potency result is “inactive”.

`O=C1c2ccccc2NC(c2ccccc2OCc2ccccc2)N1Cc1ccco1` (stereo unspecified): the Potency entry is “inactive”.

Take `COc1cc(C2Nc3ccccc3C(=O)N2Cc2ccco2)cc(OC)c1OC` (stereo unspecified): the Potency entry was “inactive”.

Take `COc1ccc(C2Nc3ccccc3C(=O)N2Cc2ccco2)cc1COc1c(C)cccc1C` (stereo unspecified): the Potency result was “inactive”.

For the molecule `COc1ccc(N2C(=O)c3ccccc3NC23C(=O)N(C)c2ccccc23)cc1` (stereo unspecified), the Potency entry was “inactive”.

For the molecule `CCOc1cc(C2Nc3ccccc3C(=O)N2c2ccccc2)c(Br)cc1OCC(=O)O` (stereo unspecified), the Potency result was “inactive”.

Turning to `COc1ccc(C2Nc3ccccc3C(=O)N2Cc2ccco2)cc1COc1ccccc1` (stereo unspecified), the Potency result was “inactive”.

`O=C(CN1C(=O)NC2(CCCCC2)C1=O)NCCC1=CCCCC1`: the activation is 1.34% [at 0.00035 µM].

Turning to `O=C1c2ccccc2NC(c2ccccc2)N1c1ccc(O)cc1` (stereo unspecified), the Potency result was “inactive”.

Take `COc1ccc2c(c1OC)C(=O)N1c3ccccc3C(=O)N(c3ccccc3)C21` (stereo unspecified): the Potency entry was “inactive”.

With `COc1ccc(C2Nc3ccccc3C(=O)N2Cc2ccco2)cc1COc1ccc([N+](=O)[O-])cc1` (stereo unspecified), the Potency result is “inactive”.

Take `COc1cccc(-c2nc(SC)nc3sc(C(=O)NC(C)(C)C)c(N)c23)c1`: the Potency entry is “inactive”.

Consider `CC1(C)c2ccccc2N2CC(=O)NC21/C=C/c1ccco1` (stereo unspecified), for which the activation was 1.29% [at 0.00035 µM].

With `COc1ccc(C2Nc3ccccc3C(=O)N2Cc2cccc(C(F)(F)F)c2)cc1COc1ccc(NC(C)=O)cc1` (stereo unspecified), the Potency was 4.47 µM (active).

Consider `CS(=O)(=O)N1CCN(C(=O)c2cc(-c3cccs3)nc3ccccc23)CC1`, for which the activation is 0.0393% [at 0.00035 µM].

Take `CCN(CC)CCN1C(=O)c2ccccc2NC1c1ccc(OC)c(COc2ccc(NC(C)=O)cc2)c1` (stereo unspecified): the Potency entry is “inactive”.

For `CCN(CC)CCN1C(=O)c2ccccc2NC1c1ccccc1F` (stereo unspecified), the Potency result is “inactive”.

With `CCS(=O)(=O)N1CCN(C(C)CCc2ccccc2)CC1` (stereo unspecified), the activation is 0.972% [at 0.00035 µM].

As for `O=C1c2ccccc2N2C(=O)c3ccccc3C2N1Cc1ccco1` (stereo unspecified), the Potency entry is “inactive”.
